The list is not random: actives were taken first. Their share in the collection is about 6.7%.
C diff HTS: inhibitors of Clostridium difficile growth; Clostridium difficile clinical isolate growth, OD600, 24 h; active compounds read low; growth activity, negative = inhibition, % at 16 µg/mL (by protocol); hit rate 0.25% among 86,000;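 active means mean growth activity at or below -80% and every replicate also at or below -80%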
Pf Dd2 growth: inhibitors of Plasmodium falciparum Dd2 growth; hit rate 2.3% among 94,000; P. falciparum Dd2 growth, SYBR Green, 72 h; active compounds read low; activity change, % at 10 µM; in the data active means activity change below about -80%
T cruzi growth: blocks T. cruzi growth in NIH3T3 culture. hit rate 5.9% among 77,000. T. cruzi beta-gal in NIH3T3, GalScreen luminescence, 90 h. inhibition, % at 8.34 µM;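 active means mean inhibition above about 93%, with at least 55% of replicates each passing it, limit read from the data, passing the limit was not always enough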
Hits are given with their value; – = inactive; · = not tested or not shown.

SMILES	C diff HTS	Pf Dd2 growth	T cruzi growth
CN(C)c1ccc2c(c1)[C@H]1C[C@@H](CC(=O)NCc3ccc(Oc4ccccc4)cc3)O[C@H](CO)[C@H]1O2	–	–	·
O=C(NCCc1ccncc1)[C@@H]1[C@@H](CO)[C@@H]2Cn3c(ccc(-c4ccncc4)c3=O)[C@@H]2N1C(=O)C1CC1	–	–	–
COCC#Cc1ccc(CC[C@H]2O[C@H]3CC[C@H](CO)O[C@H]3C[C@@H]2n2cc(C3CC3)nn2)cc1	–	-87	·
C[C@H]1CN([C@@H](C)CO)C(=O)c2c(c3ccccc3n2C)-c2ccccc2CO[C@H]1CN(C)Cc1ccc(Oc2ccccc2)cc1	–	-84	·
C[C@H]1CN([C@@H](C)CO)S(=O)(=O)c2ccc(-c3cccnc3)cc2O[C@@H]1CN(C)C(=O)c1cccc(F)c1	–	–	–
CCS(=O)(=O)N1CCCCN2[C@H](C1)[C@@H](c1ccc(-c3ccccc3)cc1)[C@@H]2CO	–	–	–
COCC#Cc1cnc2c(c1)C(=O)N([C@@H](C)CO)C[C@@H](C)[C@@H](CN(C)S(=O)(=O)c1ccccc1)O2	–	–	–
Cc1cccc(S(=O)(=O)N2C[C@H]3[C@@H](c4ccccc42)[C@H](CO)N3Cc2cccnc2)c1	–	–	–
CCCNC(=O)N1[C@H](CO)[C@@H]2c3ccccc3N(C(=O)c3ccc(F)cc3)C[C@@H]21	–	–	–
COc1ccc2c3c([nH]c2c1)[C@@H](CO)N(Cc1ccc(Cl)cc1)CC31CCN(Cc2ccccc2)CC1	–	–	·
COc1ccccc1-c1ccc([C@@H]2[C@@H](CO)N3CCCCN(C(=O)NC4CCCC4)C[C@@H]23)cc1	–	–	–
COc1cccc(CN2[C@@H]3CNC[C@H]2C3c2ccc(/C=C/c3ccccc3)cc2)c1 (stereo partly drawn)	–	–	·
COc1ccc2c3c([nH]c2c1)[C@@H](CO)N(C(=O)Nc1ccccc1F)CC31CCN(C(C)=O)CC1	–	–	·
O=C(NC1CCCC1)N1CC(=O)N2[C@H](C1)[C@@H](c1ccc(/C=C/c3ccccc3)cc1)[C@@H]2CO	–	–	·
O=C(Nc1ccccc1)N1CCCCN2[C@H](CO)[C@H](c3ccc(C#Cc4ccccc4)cc3)[C@H]2C1	-101.2	–	–
C[C@@H]1CCCCO[C@@H](CN(C)C)[C@H](C)CN([C@@H](C)CO)C(=O)c2cc(NS(=O)(=O)c3cn(C)cn3)ccc2O1	–	–	–
C[C@H]1CN([C@@H](C)CO)C(=O)c2cc(NC(=O)CCCCCC(=O)Nc3ccccc3N)ccc2O[C@H]1CN(C)Cc1ccc(Cl)c(Cl)c1	·	–	–
COc1ccc2c3c([nH]c2c1)[C@H](CO)N(C(=O)Cc1ccccc1)CC31CCN(C(=O)Nc2ccccc2F)CC1	–	-91	·
O=C(NCC[C@@H]1CC[C@@H](NS(=O)(=O)c2ccccc2)[C@H](CO)O1)c1ccc2c(c1)OCO2	–	–	–
COc1ccccc1-c1ccc([C@@H]2[C@H]3CN(C(=O)NC4CCCC4)CCCCN3[C@H]2CO)cc1	–	–	–
COc1ccc(NC(=O)Nc2ccc3c(c2)C(=O)N([C@@H](C)CO)C[C@H](C)[C@H](CN(C)S(=O)(=O)c2ccc(F)cc2)OCCCC[C@@H](C)O3)cc1	–	-85	–
COc1ccccc1C#Cc1ccc2c(c1)[C@H]1[C@H](CCN1S(=O)(=O)c1cccc(C)c1)[C@@H](CO)N2	–	–	·
O=C(C[C@H]1CC[C@@H]2[C@H](COC[C@@H](O)CN2C(=O)Nc2ccccc2)O1)NCc1ccncn1	–	·	–
CO[C@@H](CN(C)C(=O)Nc1ccc(F)cc1)[C@@H](C)CN(Cc1ccccc1Cl)[C@H](C)CO	·	–	–
CC(C)CNC[C@@H]1[C@@H](c2ccccc2)[C@@H](CO)N1Cc1ccc(F)cc1	–	-91	·
SMILES	C diff HTS	Pf Dd2 growth	T cruzi growth
OC[C@H]1CC[C@@H]2O[C@H](CCc3ccc(-c4ccc(F)cc4)cc3)[C@H](n3cc(C4CC4)nn3)C[C@@H]2O1	–	-82	·
CN(C)CC(=O)N1[C@@H](CO)[C@@H](c2ccccc2)C12CN(C(=O)c1cccc(F)c1)C2	–	–	·
C[C@@H]1CN([C@@H](C)CO)C(=O)c2cccc(NC(=O)c3ccc(-c4nccs4)cc3)c2O[C@@H]1CN(C)Cc1ccc(C(=O)Nc2ccccc2N)cc1	–	-95	–
COc1cccc(C#Cc2ccc3c(c2)[C@H]2[C@H](CCN2C(=O)c2ccccc2F)[C@H](CO)N3)c1	–	–	–
C[C@H]1CN([C@@H](C)CO)C(=O)c2cc(NS(=O)(=O)c3ccc(F)cc3)ccc2O[C@H]1CN(C)Cc1ccc(Cl)c(Cl)c1	–	–	–
COc1ccc(S(=O)(=O)N2CCCCN3[C@H](CO)[C@H](c4ccc(C#CCC(C)C)cc4)[C@H]3C2)cc1	–	–	–
C[C@@H]1CCCCO[C@@H](CN(C)C(=O)CCC(F)(F)F)[C@@H](C)CN([C@H](C)CO)C(=O)c2cc(NC(=O)c3ccncc3)ccc2O1	–	–	–
C[C@H](CO)N1C[C@H](C)[C@H](CN(C)C(=O)[C@H](C)c2ccccc2)OCc2ccccc2-c2c(n(C)c3ccccc23)C1=O	–	-91	·
CC(=O)N(C)C[C@H]1Oc2cc(-c3ccc(F)cc3)ccc2S(=O)(=O)N([C@H](C)CO)C[C@@H]1C	–	–	–
C[C@@H]1CN([C@H](C)CO)C(=O)c2c(c3ccccc3n2C)-c2ccccc2CO[C@H]1CN(C)Cc1ccc(Oc2ccccc2)cc1	–	-87	·
C[C@H](CO)N1C[C@H](C)[C@@H](CN(C)Cc2ccc(C(=O)Nc3ccccc3N)cc2)Oc2c(NC(=O)Nc3ccc(F)cc3)cccc2C1=O	–	-85	·
C[C@@H]1CCCCO[C@@H](CN(C)C(=O)CCC(F)(F)F)[C@@H](C)CN([C@H](C)CO)C(=O)c2cc(NS(=O)(=O)c3ccc(Cl)cc3)ccc2O1	–	–	–
C[C@H](C(=O)N(C)C[C@@H]1OCc2ccccc2-c2c(n(C)c3ccccc23)C(=O)N([C@@H](C)CO)C[C@@H]1C)c1ccccc1	–	-83	·
CC(C)NC(=O)N1C[C@H]2[C@@H](c3ccccc31)[C@H](CO)N2C(=O)c1ccncc1	–	–	–
Cc1noc(C)c1NC(=O)N(C)C[C@@H]1Oc2ccc(NC(=O)c3ccncc3)cc2C(=O)N([C@H](C)CO)C[C@@H]1C	–	–	–
COc1ccccc1C#Cc1ccc([C@H]2[C@@H](CO)N(C(=O)C3CCCCC3)[C@H]2C#N)cc1	–	-91	–
O=C(C[C@@H]1CC[C@@H]2[C@H](COC[C@H](O)CN2Cc2ccccc2)O1)NCc1ccccc1Cl	·	–	–
CN(C)C(=O)c1cc2c(c(-c3cccc(-c4ccc(F)cc4)c3)n1)[C@H](CCO)N([S@@](=O)C(C)(C)C)C2	·	–	–
COc1ccc2c3c(n(C)c2c1)[C@H](CO)N(C(=O)C1CCCC1)CC31CN(C(=O)CC2CC2)C1	–	-85.1	·
CCC(=O)N1CCC2(CC1)CN(Cc1ccc3c(c1)OCO3)[C@@H](CO)c1c2c2ccc(OC)cc2n1C	–	-91	·

Source: PubChem
